From PubChem BioAssay (NCATS)
Results filed as inconclusive are left out. Activity calls are given as the source filed them. Calls follow the shape of the dose curve; as a rule, active = well fitted cell-killing curve with a large enough effect; inconclusive = small, poorly fitted or top-dose-only effect, or effect the other way; inactive = no such curve, though single readings can be large or run the other way.

Tests used:
[1] = Quantitative High-Throughput drug screen in 47 multiple myeloma cell lines against the NCATS MIPE library collection: PCM6_Riken cell viability assay (AID 1919870); also: nearly all actives have a fitted effect of over 30% in size
Method in brief: (§1)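 Viability after 48 h drug exposure was measured as ATP-dependent luminescence. Cells, 500 per well, sat at 37 °C under 5% CO2; DMSO wells set 100%, media-only wells 0%.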

[2] = Quantitative High-Throughput drug screen in 47 multiple myeloma cell lines against the NCATS MIPE library collection: RPMI8226_ATCC cell viability assay (AID 1919871); also: nearly all actives have a fitted effect of over 30% in size
Method in brief: as §1

[3] = Quantitative High-Throughput drug screen in 47 multiple myeloma cell lines against the NCATS MIPE library collection: OPM2_DSMZ cell viability assay (AID 1919872); also: nearly all actives have a fitted effect of over 30% in size
Method in brief: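 Inhibition of cell viability is measured here. Each line was plated at 500 cells per well, treated with MIPE 4.0 drugs, kept 48 hours at 37C, then assayed for ATP content by CellTiter-Glo luminescence.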

[4] = Quantitative High-Throughput drug screen in 47 multiple myeloma cell lines against the NCATS MIPE library collection: KMS11_JCRBsus cell viability assay (AID 1919873); also: nearly all actives have a fitted effect of over 50% in size
Method in brief: as §1

[5] = Quantitative High-Throughput drug screen in 47 multiple myeloma cell lines against the NCATS MIPE library collection: KMS28BM_JCRB cell viability assay (AID 1919874); also: nearly all actives have a fitted effect of over 35% in size
Method in brief: as §1

Measured: Potency
Potency is read from the fitted curve at half-maximal effect.

Nc1ccn(C2CO[C@H](CO)O2)c(=O)n1 (stereo not given in full)
inactive: all assays above

CCOC(=O)C=C[C@H](C[C@@H]1CCNC1=O)NC(=O)[C@@H](CC(=O)[C@@H](NC(=O)c1cc(C)on1)C(C)C)Cc1ccc(F)cc1
not listed: [5]
inactive: all other assays above

NC(=O)Nc1cc(-c2ccc(CN3CCOCC3)cc2)sc1C(N)=O
active: [1] 1.66 µM | [2] 7.43 µM | [3] 14.8 µM | [4] 11.8 µM

CN(CC(=O)N(Cc1ccc(C2CCCCC2)cc1)c1ccc(C(=O)O)c(O)c1)S(=O)(=O)c1c(F)c(F)c(F)c(F)c1F
active: [1] 6.62 µM | [2] 23.5 µM | [3] 23.5 µM

COc1ccc(C[C@@H](C)[C@@H](C)Cc2ccc(OC)c(OC)c2)cc1OC
active: [1] 0.332 µM | [2] 1.18 µM | [3] 0.469 µM | [4] 0.132 µM

COc1ccc2cc([S+]([O-])Cc3ncc(C)c(OC)c3C)nc2c1
not listed: [5]
inactive: all other assays above

COC(=O)[C@@H]1[C@H]2C[C@@H]3c4[nH]c5ccccc5c4CCN3C[C@@H]2CC[C@@H]1O
not listed: [5]
inactive: all other assays above

Cc1coc2c1C(=O)C(=O)c1c-2ccc2c(C)cccc12
active: [1] 3.72 µM

CNC(=O)c1cccc(-c2ccc3c(N4CCOC[C@H]4C)nc(N4CCOC[C@H]4C)nc3n2)c1
active: [1] 0.118 µM | [2] 0.0209 µM | [3] 0.105 µM

COc1ccnc2[nH]cc(C(=O)C(=O)N3CCN(C(=O)c4ccccc4)C[C@@H]3C)c12
not listed: [5]
inactive: all other assays above

c1ccc2c(Oc3nc(Nc4ccc(N5CCOCC5)cc4)c4ncn(C5CCCCC5)c4n3)cccc2c1
inactive: [1] | [2] | [3]

Cn1cc(C=CC(=O)c2cccc(F)c2)cc1C=CC(=O)NO
inactive: [2]
active: [1] 18.7 µM | [3] 23.5 µM | [4] 14.8 µM

O=C(Nc1nnc(-c2ccco2)o1)c1cc(-c2ccccc2)nc2ccccc12
inactive: [3]
active: [1] 18.7 µM | [2] 13.2 µM

FC(F)(F)c1ccc(Nc2nc3ccc(Oc4ccnc(-c5ncc(C(F)(F)F)[nH]5)c4)cc3[nH]2)cc1
active: [1] 18.7 µM | [2] 26.4 µM

Cn1c(Nc2ccc(C(F)(F)F)cc2)nc2cc(Oc3ccnc(-c4ncc(C(F)(F)F)[nH]4)c3)ccc21
active: [1] 1.87 µM | [2] 16.6 µM

C[C@H](CCC(=O)O)[C@H]1CC[C@H]2[C@@H]3[C@H](O)C[C@@H]4C[C@H](O)CC[C@]4(C)[C@@H]3CC[C@]12C
not listed: [5]
inactive: all other assays above

CN1CCCN(C(=O)c2cccc(-c3ccc(C=C4C(=O)Nc5ccc(Cl)cc54)o3)c2)CC1
active: [1] 9.35 µM | [2] 23.5 µM | [3] 23.5 µM | [4] 9.35 µM | [5] 10.5 µM

COC(=O)[C@@H]1CC2=CC(=O)CC[C@]2(C)[C@@]23O[C@@H]2C[C@@]2(C)[C@H](CC[C@@]24CCC(=O)O4)[C@@H]13
not listed: [5]
inactive: all other assays above

CC(C)N(CC[C@H](c1ccccc1)c1cc(CO)ccc1O)C(C)C
active: [5] 1.05 µM
inactive: all other assays above

Nc1nc(=O)n([C@H]2CSC(CO)O2)cc1F (stereo not given in full)
inactive: [1] | [2] | [3]

CC[C@H]1OC(=O)[C@H](C)[C@@H](O[C@H]2C[C@@](C)(OC)[C@@H](O)[C@H](C)O2)[C@H](C)[C@@H](O[C@@H]2O[C@H](C)C[C@H](N(C)C)[C@@H]2O)[C@](C)(OC)C[C@@H](C)C(=O)[C@H](C)[C@@H](O)[C@]1(C)O
inactive: [1] | [2] | [3]

CCOC(=O)N1CCN([N+]([O-])=NOc2ccc([N+](=O)[O-])cc2C#N)CC1
active: [1] 0.469 µM | [2] 1.05 µM | [3] 0.935 µM | [4] 0.662 µM | [5] 0.935 µM

N#Cc1c(NC(=O)c2cccc3ccccc23)sc2c1CCCC2
active: [1] 0.296 µM | [2] 2.64 µM | [3] 0.743 µM | [4] 0.148 µM

CN[C@H]1[C@@H](O)[C@@H]2O[C@@H]3O[C@H](C)CC(=O)[C@]3(O)O[C@@H]2[C@@H](NC)[C@H]1O
active: [1] 1.48 µM | [2] 9.35 µM
